Measurements from PubChem BioAssay (NCATS).
Inconclusive results are not listed. The call rests on the fitted dose curve; in most records, active means well fitted inhibition curve with a large enough effect; inconclusive means small, poorly fitted or top-dose-only effect; inactive means flat fitted curve, though single readings scatter. Bridge positions count the residues as written; N and C are the ends. Square brackets hold non-standard residues; d marks the D form. Peptide text beside a SMILES is read from it. * marks the point of attachment. Ileψ(thiazoline)Cys = CC[C@H](C)[C@H](N)C1=N[C@H](C(=O)*)CS1; d(aIle) = CC[C@H](C)[C@@H](N)C(=O)O; dOrn = NCCC[C@@H](N)C(=O)O

Each compound was assayed on CP266 (assay: qHTS profiling for inhibitors of Plasmodium falciparum proliferation (AID 504749;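 further: 0% = DMSO vehicle and full inhibition = artemisinin control; nearly all actives have a fitted effect of over 60% in size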)). Conditions: P. falciparum in erythrocytes, SYBR Green DNA, 72 h; series mostly up to 12.8 µM; activity, negative = inhibition: at the top concentration.
Method in brief: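 SYBR Green fluorescence (ex 485 nm, em 535 nm) reports parasite DNA after 72 h compound exposure of infected red cells at 0.3% parasitemia, 2.5% hematocrit; signal normalized to 0.29 uM artemisinin and vehicle wells.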

activity, negative = inhibition, inactive:
C[C@@H]1C[C@H]2[C@@H]3C[C@H](F)C4=CC(=O)C=C[C@@]4(C)[C@]3(F)[C@H](O)C[C@]2(C)[C@@]1(O)C(=O)CO 10.2%, C[C@H](O)Cn1cnc2c1c(=O)n(C)c(=O)n2C 0.257%, CCCCC[C@H](O)/C=C\[C@@H]1[C@H](O)CC(=O)[C@@H]1CCCCCCC(=O)O 7.57%, CC(=C(CCOP(=O)(O)O)SC(=O)c1ccccc1)N(C=O)Cc1cnc(C)nc1N -2.88%, NC[C@@H]1O[C@@H](O[C@H]2[C@H](O)[C@H](O[C@@H]3O[C@H](CO)[C@@H](O)[C@H](N)[C@@H]3O)[C@@H](N)C[C@H]2N)[C@H](N)C[C@@H]1O -3.14%, CCc1c(C)[nH]c2c1C(=O)[C@H](CN1CCOCC1)CC2 6.06%, C=C1c2c(Cl)ccc(O)c2C(O)=C2C(=O)[C@@]3(O)C(O)=C(C(N)=O)C(=O)[C@@H](N(C)C)[C@@H]3[C@@H](O)[C@H]12 2.07%, CCC(=O)OCC(=O)[C@@]1(OC(=O)CC)[C@H](C)C[C@@H]2[C@@H]3[C@H]([C@@H](O)C[C@@]21C)[C@]1(C)C=CC(=O)C=C1C[C@@H]3Cl -3.83%, CC[C@H](C)[C@H](N)C1=N[C@H](C(=O)N[C@@H](CC(C)C)C(=O)N[C@@H](CCC(=O)O)C(=O)N[C@@H](C(=O)N[C@H]2CCCCNC(=O)[C@@H](CC(N)=O)NC(=O)[C@@H](CC(=O)O)NC(=O)[C@@H](Cc3cnc[nH]3)NC(=O)[C@@H](Cc3ccccc3)NC(=O)[C@@H]([C@@H](C)CC)NC(=O)[C@@H](CCCN)NC2=O)[C@@H](C)CC)CS1 ({Ileψ(thiazoline)Cys}-LE[d(aIle)]K[dOrn][d(aIle)][dF][dH][dD][dN]; lactam 4-C) 2.09%, C[C@@H](CNC1CCCCC1)OC(=O)c1ccccc1 -1.51%, CCOC(=O)O[C@@H](C)OC(=O)[C@@H]1N2C(=O)[C@@H](NC(=O)[C@@H](N)c3ccccc3)[C@H]2SC1(C)C 7.75%, Cc1cccc(CN2CCN([C@@H](c3ccccc3)c3ccc(Cl)cc3)CC2)c1 1.92%, Cc1ccsc1/C=C\C1=NCCCN1C 1.64%, O=C(O)COCCN1CCN([C@@H](c2ccccc2)c2ccc(Cl)cc2)CC1 -16.8%, C#C[C@]1(O)CC[C@@H]2[C@H]3CCC4=CCCC[C@@H]4[C@@H]3CC[C@@]21C 6.96%, CC1(C)[C@@H](OC(=O)CCC(=O)O)CC[C@@]2(C)[C@H]1CC[C@@]1(C)[C@H]2C(=O)C=C2[C@H]3C[C@](C)(C(=O)O)CC[C@]3(C)CC[C@@]21C -2.29%, C[C@H](CCC(=O)O)[C@H]1CC[C@@H]2[C@@H]3[C@@H](O)C[C@H]4C[C@@H](O)CC[C@@]4(C)[C@H]3CC[C@@]21C 1.87%, CN1CCO[C@H](c2ccccc2)c2ccccc2C1 -11.1%
